# From PubChem BioAssay AID1159580 (chemical genetic matrix, 2015)
# Several values for one entry are separate records, joined by “and”; a condition that tells them apart may be missing. Equal entries are not always repeated. Among all 5,500 compounds or so, about 2,000 (36%) were called active. Inconclusive results (about 18%) are left out. Cut-off read from the data, not from the text of the source: active = normalized growth mostly below about 0.91 (no sharp cut-off); inconclusive = no clear call, values can overlap the other calls; inactive = mostly above about 0.92. The list shows a part of the results. The source holds several records for some structures; these can differ, active in one and inactive in another.
# Assay: chemical genetic growth profiling, strain panel (AID 1159580);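 note: tested at 20 µM; growth read once vehicle control cultures reached saturation at 30 °C; 1 = growth at the plate median or of vehicle wells; lower values mean less growth of the strain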
# Conditions: S. cerevisiae deletion strains, growth OD
smiles,measurement,setting,value
CSc1ccc2c(c1)N(CCC1CCCCN1C)c1ccccc1S2 (stereo not given),normalized growth,"locus YAL013W, strain DEP1, stronger effect = lower value",0.161 (active) and 0.864 (active)
same,normalized growth,"locus YAL021C, strain ccr4, stronger effect = lower value",0.939 (inactive)
same,normalized growth,"locus YAL026C, strain drs2, stronger effect = lower value",0.23 (active)
same,normalized growth,"locus YAL030W, strain snc1, stronger effect = lower value",0.985 (inactive)
same,normalized growth,"locus YAL040C, strain CLN3, stronger effect = lower value",1.07 (inactive)
same,normalized growth,"locus YBL061C, strain skt5, stronger effect = lower value",0.963 (inactive)
same,normalized growth,"locus YBR009C, strain hhf1, stronger effect = lower value",0.877 (active)
same,normalized growth,"locus YBR021W, strain FUR4, stronger effect = lower value",0.195 (active)
same,normalized growth,"locus YBR023C, strain chs3, stronger effect = lower value",0.923 (inactive)
same,normalized growth,"locus YBR171W, strain sec66, stronger effect = lower value",1.03 (inactive)
same,normalized growth,"locus YBR229C, strain ROT2, stronger effect = lower value",0.451 (active)
same,normalized growth,"locus YBR231C, strain swc5, stronger effect = lower value",0.94 (inactive)
same,normalized growth,"locus YBR279W, strain paf1, stronger effect = lower value",0.924 (active)
same,normalized growth,"locus YCL011C, strain gbp2, stronger effect = lower value",0.94 (inactive)
same,normalized growth,"locus YCL016C, strain dcc1, stronger effect = lower value",0.951 (inactive)
same,normalized growth,"locus YCL029C, strain bik1, stronger effect = lower value",0.169 (active)
same,normalized growth,"locus YCL061C, strain MRC1 (second series), stronger effect = lower value",0.991 (inactive)
same,normalized growth,"locus YCL069W, strain vba3, stronger effect = lower value",1.01 (inactive)
same,normalized growth,"locus YCR088W, strain abp1, stronger effect = lower value",1.01 (inactive)
same,normalized growth,"locus YDL005C, strain med2, stronger effect = lower value",1.05 (inactive)
same,normalized growth,"locus YDL035C, strain GPR1, stronger effect = lower value",0.0738 (active)
same,normalized growth,"locus YDL040C, strain nat1, stronger effect = lower value",1.01 (inactive)
same,normalized growth,"locus YDL074C, strain BRE1, stronger effect = lower value",0.0864 (active)
same,normalized growth,"locus YDL101C, strain DUN1, stronger effect = lower value",0.0947 (active)
same,normalized growth,"locus YDL134C, strain PPH21, stronger effect = lower value",0.0681 (active)
same,normalized growth,"locus YDL185W, strain tfp1, stronger effect = lower value",1.01 (inactive)
same,normalized growth,"locus YDL192W, strain arf1, stronger effect = lower value",0.0652 (active)
same,normalized growth,"locus YDR001C, strain nth1, stronger effect = lower value",1.02 (inactive)
same,normalized growth,"locus YDR069C, strain doa4, stronger effect = lower value",0.891 (active)
same,normalized growth,"locus YDR101C, strain arx1, stronger effect = lower value",0.419 (active)
same,normalized growth,"locus YDR137W, strain rgp1, stronger effect = lower value",1.35 [resistant] (active)
same,normalized growth,"locus YDR150W, strain NUM1, stronger effect = lower value",0.972 (inactive)
same,normalized growth,"locus YDR159W, strain sac3, stronger effect = lower value",0.977 (inactive)
same,normalized growth,"locus YDR162C, strain NBP2, stronger effect = lower value",0.0524 (active)
same,normalized growth,"locus YDR195W, strain ref2",1.37 [resistant] (active)
same,normalized growth,"locus YDR297W, strain sur2, stronger effect = lower value",0.962 (inactive)
same,normalized growth,"locus YDR318W, strain mcm21, stronger effect = lower value",0.116 (active)
same,normalized growth,"locus YDR334W, strain swr1, stronger effect = lower value",1.04 (inactive)
same,normalized growth,"locus YDR335W, strain msn5, stronger effect = lower value",0.967 (inactive)
same,normalized growth,"locus YDR363W, strain ESC2, stronger effect = lower value",0.894 (inactive)
same,normalized growth,"locus YDR388W, stronger effect = lower value",0.0641 (active)
same,normalized growth,"locus YDR392W, strain spt3, stronger effect = lower value",1.12 (inactive)
same,normalized growth,"locus YDR502C, strain sam2, stronger effect = lower value",0.123 (active)
same,normalized growth,"locus YEL003W, strain gim4, stronger effect = lower value",0.971 (inactive)
same,normalized growth,"locus YEL037C, strain rad23, stronger effect = lower value",1.01 (inactive)
same,normalized growth,"locus YEL061C, strain CIN8 (second series), stronger effect = lower value",1.02 (inactive)
same,normalized growth,"locus YEL061C, strain CIN8, stronger effect = lower value",0.196 (active)
same,normalized growth,"locus YER002W, strain NOP16, stronger effect = lower value",1.01 (inactive)
same,normalized growth,"locus YER015W, strain faa2, stronger effect = lower value",0.842 (active)
same,normalized growth,"locus YER016W, strain bim1, stronger effect = lower value",0.992 (inactive)
same,normalized growth,"locus YER110C, stronger effect = lower value",0.916 (inactive)
same,normalized growth,"locus YER111C, strain swi4, stronger effect = lower value",1.01 (inactive)
same,normalized growth,"locus YER155C, strain BEM2 (second series), stronger effect = lower value",1.05 (inactive)
same,normalized growth,"locus YER155C, strain BEM2, stronger effect = lower value",0.789 (active)
same,normalized growth,"locus YER167W, strain BCK2, stronger effect = lower value",0.118 (active)
same,normalized growth,"locus YFR010W, strain ubp6, stronger effect = lower value",0.781 (active)
same,normalized growth,"locus YGL078C, strain dbp3, stronger effect = lower value",1.01 (inactive)
same,normalized growth,"locus YGL086W, strain mad1, stronger effect = lower value",0.0828 (active)
same,normalized growth,"locus YGL167C, strain pmr1, stronger effect = lower value",1.01 (inactive)
same,normalized growth,"locus YGL173C, strain kem1, stronger effect = lower value",0.966 (inactive)
same,normalized growth,"locus YGL227W, strain vid30, stronger effect = lower value",1.04 (inactive)
same,normalized growth,"locus YGL240W, strain doc1, stronger effect = lower value",0.955 (inactive)
same,normalized growth,"locus YGL248W, strain PDE1, stronger effect = lower value",0.0643 (active)
same,normalized growth,"locus YGL253W, strain hxk2, stronger effect = lower value",0.948 (inactive)
same,normalized growth,"locus YGR078C, strain PAC10, stronger effect = lower value",0.194 (active) and 1.01 (inactive)
same,normalized growth,"locus YGR135W, strain pre9, stronger effect = lower value",0.189 (active)
same,normalized growth,"locus YGR229C, strain SMI1, stronger effect = lower value",0.06 (active)
same,normalized growth,"locus YGR252W, strain gcn5, stronger effect = lower value",0.161 (active)
same,normalized growth,"locus YHR013C, strain ard1, stronger effect = lower value",1.01 (inactive)
same,normalized growth,"locus YHR027C, strain rpn1, stronger effect = lower value",0.844 (active)
same,normalized growth,"locus YHR030C, strain SLT2, stronger effect = lower value",0.0522 (active) and 0.997 (inactive)
same,normalized growth,"locus YHR079C, strain IRE1 (second series), stronger effect = lower value",0.374 (active)
same,normalized growth,"locus YHR079C, strain IRE1, stronger effect = lower value",0.979 (inactive)
same,normalized growth,"locus YHR094C, strain hxt1, stronger effect = lower value",0.304 (active)
same,normalized growth,"locus YHR129C, strain ARP1, stronger effect = lower value",0.0924 (active)
same,normalized growth,"locus YHR142W, strain chs7, stronger effect = lower value",0.962 (inactive)
same,normalized growth,"locus YHR200W, strain rpn10, stronger effect = lower value",0.26 (active)
same,normalized growth,"locus YIL066C, strain RNR3, stronger effect = lower value",0.0646 (active)
same,normalized growth,"locus YIL073C, strain SPO22, stronger effect = lower value",0.0996 (active)
same,normalized growth,"locus YIL125W, strain kgd1, stronger effect = lower value",1.01 (inactive)
same,normalized growth,"locus YIR030C, strain dcg1, stronger effect = lower value",0.227 (active)
same,normalized growth,"locus YJL092W, strain hpr5, stronger effect = lower value",0.994 (inactive)
same,normalized growth,"locus YJL095W, strain BCK1 (second series), stronger effect = lower value",0.894 (active)
same,normalized growth,"locus YJL095W, strain BCK1, stronger effect = lower value",0.0681 (active) and 0.997 (inactive)
same,normalized growth,"locus YJL115W, strain asf1, stronger effect = lower value",1.01 (inactive)
same,normalized growth,"locus YJL129C, strain trk1, stronger effect = lower value",1.07 (inactive)
same,normalized growth,"locus YJL134W, strain LCB3, stronger effect = lower value",0.9 (active)
same,normalized growth,"locus YJL154C, strain vps35, stronger effect = lower value",1.03 (inactive)
same,normalized growth,"locus YJL164C, strain tpk1, stronger effect = lower value",0.977 (inactive)
same,normalized growth,"locus YJL166W, strain qcr8, stronger effect = lower value",0.97 (inactive)
same,normalized growth,"locus YJL168C, strain set2, stronger effect = lower value",0.098 (active)
same,normalized growth,"locus YJL187C, strain SWE1 (second series), stronger effect = lower value",0.0709 (active)
same,normalized growth,"locus YJL187C, strain SWE1, stronger effect = lower value",0.939 (inactive)
same,normalized growth,"locus YJR043C, strain POL32, stronger effect = lower value",0.0862 (active)
same,normalized growth,"locus YJR066W, strain TOR1, stronger effect = lower value",0.937 (inactive)
